Experimental data as given in PubChem BioAssay (Tox21).
Several values for one entry are separate records, joined by “and”; a condition that tells them apart may be missing. Equal values may be shown once. Records with an inconclusive call do not appear. Where a structure was tested more than once in an assay, its records may differ in their call. Activity calls are given as the source filed them. Unless noted, calls come from the whole dose curve; as a rule, active = well fitted curve in the direction sought with a large enough effect in the repeat runs; inconclusive = weak or mixed curves; inactive = no such curve, though single readings can be large; an effect the other way counts as inactive or inconclusive.

Key:
[1] = A CellTox Green Cytotoxicity Assay to monitor cytotoxicity in HEK293 cells - 32 hour (AID 1224881); note: nearly all actives have a fitted effect of over 40% in size; note: potency is the fitted concentration of half-maximal effect
Summary of the method: (§1)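 Seeding of HEK293 cells together with cytotoxicity dye preceded a 5 h incubation at 37 C/5% CO2. Test compounds in DMSO were then added and fluorescence monitored across 40 h.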

[2] = A CellTox Green Cytotoxicity Assay to monitor cytotoxicity in HepG2 cells - 0 hour (AID 1224882); note: nearly all actives have a fitted effect of over 35% in size
Summary of the method: (§2)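 Nonlytic assay: viable cells exclude the dye, so fluorescence scales with cell death. HepG2 at 600 cells/well, compounds added after 5 h, signal read across 40 h.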

[3] = A CellTox Green Cytotoxicity Assay to monitor cytotoxicity in HepG2 cells - 32 hour (AID 1224883); note: nearly all actives have a fitted effect of over 50% in size; note: potency is the fitted concentration of half-maximal effect
Summary of the method: as §2

[4] = A CellTox Green Cytotoxicity Assay to monitor cytotoxicity in HEK293 cells - 8 hour (AID 1224884); note: nearly all actives have a fitted effect of over 35% in size
Summary of the method: as §1

[5] = qHTS RealTime-Glo MT Cell Viability Assay in HepG2 cells - 16 hour (AID 1224885); note: nearly all actives have a fitted effect of over 50% in size
Summary of the method: (§3)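 Viability was tracked continuously by NanoLuc luminescence from prosubstrate reduced by living HepG2 cells, at successive time points over 40 h of compound exposure. Cells with reagent were preincubated 5 h at 37 °C before compound addition.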

[6] = qHTS RealTime-Glo MT Cell Viability Assay in HEK293 cells - 24 hour (AID 1224886); note: top concentration of the series differs between compounds; nearly all actives have a fitted effect of over 50% in size
Summary of the method: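 Viability tracked continuously by luminescence as live cells reduce a prosubstrate for NanoLuc; HEK293 cells preincubated 5 h, compound-treated at 37 C, and read at 0, 8, 16, 24, 32 and 40 h.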

[7] = qHTS RealTime-Glo MT Cell Viability Assay in HEK293 cells - 8 hour (AID 1224887); note: top concentration of the series differs between compounds; nearly all actives have a fitted effect of over 50% in size
Summary of the method: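 Tox21 screen in HEK293 using RealTime-Glo MT chemistry, with cells and reagent co-dispensed. Luminescence proportional to viable cell number was captured at intervals during 40 h compound exposure at 37 C.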

[8] = qHTS RealTime-Glo MT Cell Viability Assay in HepG2 cells - 0 hour (AID 1224889); note: nearly all actives have a fitted effect of over 50% in size
Summary of the method: as §3

[9] = A CellTox Green Cytotoxicity Assay to monitor cytotoxicity in HepG2 cells - 8 hour (AID 1224890); note: nearly all actives have a fitted effect of over 45% in size
Summary of the method: as §2

[10] = qHTS assay to identify small molecule antagonists of the estrogen receptor alpha (ER-alpha) signaling pathway using the BG1 cell line in the presence of 0.1 nM 17-beta-estradiol - cell viability counter screen (AID 1259241); note: nearly all actives have a fitted effect of over 40% in size
Summary of the method: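 Measures cytotoxicity alongside the ER-alpha antagonist readout: VM7Luc4E2 cells, charcoal-stripped serum, 0.1 nM 17beta-estradiol final, 22 hr compound incubation at 37C, CellTiter-Fluor fluorescence.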

[11] = qHTS assay to identify small molecule antagonists of the androgen receptor (AR) signaling pathway using the MDA cell line in the presence of 0.5 nM R1881 - cell viability counter screen (AID 1259242); note: nearly all actives have a fitted effect of over 45% in size; note: potency is the fitted concentration of half-maximal effect
Summary of the method: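 R1881 at 0.5 nM final stimulated MDA-kb2 cells during 16 hr compound treatment at 37C. Cytotoxicity read: CellTiter-Fluor fluorescence after 30 min.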

[12] = qHTS assay to identify small molecule HDAC inhibitors (AID 1259364);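 note: wild-type HCT-116 cells with endogenous class I/II HDAC activity; top concentration of the series differs between compounds; nearly all actives have a fitted effect of over 45% in size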
Summary of the method: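 Relative class I and II HDAC activity is taken from the luminogenic signal in HCT-116 cells, with compound exposure 2 hr and reagent development 30 min at room temperature.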

[13] = qHTS assay to identify small molecule HDAC inhibitors - cell viability counter screen (AID 1259365)
Summary of the method: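 Following a 2hr exposure of overnight-plated wild-type HCT-116 cells to DMSO-delivered compounds, CellTiter-Glo was added and luminescence recorded after 30min at room temperature.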

[14] = qHTS assay to identify small molecule agonists of the sonic hedgehog signaling (Shh) pathway - cell viability counter screen (AID 1259366); note: nearly all actives have a fitted effect of over 50% in size
Summary of the method: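 After a 4hr attachment at 37C, NIH/3T3 cells bearing an integrated Gli1-driven luciferase reporter were dosed with compounds. Treatment lasted 24hr, with the final hour including CellTiter-Fluor for a fluorescence viability measurement.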

[15] = qHTS assay to identify small molecule antagonists of the sonic hedgehog signaling (Shh) pathway - cell viability counter screen (AID 1259367); note: nearly all actives have a fitted effect of over 55% in size; note: potency is the fitted concentration of half-maximal effect
Summary of the method: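 Cells: 3T3 Gli1-Luc, 2,000/well, 4 hr pre-incubation. Compounds in DMSO, then conditioned medium. Incubation 24 hr, 37C, 5% CO2. CellTiter-Fluor at 23 hr, 1 hr, fluorescence.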

[16] = qHTS assay to identify small molecule agonists of the sonic hedgehog signaling (Shh) pathway (AID 1259368; calls by dose curve;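 note: NIH/3T3-derived 3T3Gli1-Luc cells carrying a stable Gli1-driven firefly luciferase reporter; series mostly up to about 92 µM; nearly all actives have a fitted effect of over 15% in size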)
Summary of the method: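 Mouse fibroblast (NIH/3T3) reporter cells with stably integrated Gli1-Luc were treated 24 hr with compound; firefly luciferase luminescence served as the read-out.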

[17] = A CellTox Green Cytotoxicity Assay to monitor cytotoxicity in HEK293 cells - 16 hour (AID 1224888); note: nearly all actives have a fitted effect of over 35% in size
Summary of the method: as §1

[18] = target: Estrogen receptor (Homo sapiens) (UniProt P03372); assay: qHTS assay to identify small molecule antagonists of the estrogen receptor alpha (ER-alpha) signaling pathway using the BG1 cell line in the presence of 0.1 nM 17-beta-estradiol (AID 1259244); note: nearly all actives have a fitted effect of over 50% in size; note: potency is the fitted concentration of half-maximal effect
Estrogen receptor (Homo sapiens), sequence (P03372 whole entry, looked up): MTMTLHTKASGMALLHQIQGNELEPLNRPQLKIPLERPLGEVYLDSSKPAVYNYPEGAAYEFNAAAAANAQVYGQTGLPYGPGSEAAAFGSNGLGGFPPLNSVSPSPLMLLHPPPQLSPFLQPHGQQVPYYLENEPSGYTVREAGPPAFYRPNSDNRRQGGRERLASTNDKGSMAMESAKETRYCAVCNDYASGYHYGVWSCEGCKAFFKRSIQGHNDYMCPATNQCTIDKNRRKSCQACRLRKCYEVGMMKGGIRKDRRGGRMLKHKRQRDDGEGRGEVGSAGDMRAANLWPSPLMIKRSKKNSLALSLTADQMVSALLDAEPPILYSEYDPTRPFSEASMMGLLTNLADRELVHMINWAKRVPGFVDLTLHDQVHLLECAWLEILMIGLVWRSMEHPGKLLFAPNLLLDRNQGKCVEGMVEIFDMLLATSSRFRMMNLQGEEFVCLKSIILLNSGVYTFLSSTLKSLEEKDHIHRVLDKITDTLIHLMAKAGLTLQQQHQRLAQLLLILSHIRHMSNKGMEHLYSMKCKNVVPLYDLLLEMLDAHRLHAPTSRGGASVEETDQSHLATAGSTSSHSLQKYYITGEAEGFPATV
Summary of the method: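 VM7Luc4E2; 4xERE-luciferase; 0.1 nM E2 final; 22 h co-incubation, 37C; ONE-Glo luminescence after 30 min at room temperature.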

[19] = target: Androgen receptor (Homo sapiens) (UniProt P10275); assay: qHTS assay to identify small molecule antagonists of the androgen receptor (AR) signaling pathway using the MDA cell line in the presence of 0.5 nM R1881 (AID 1259243)
Androgen receptor (Homo sapiens), sequence (P10275 whole entry, looked up): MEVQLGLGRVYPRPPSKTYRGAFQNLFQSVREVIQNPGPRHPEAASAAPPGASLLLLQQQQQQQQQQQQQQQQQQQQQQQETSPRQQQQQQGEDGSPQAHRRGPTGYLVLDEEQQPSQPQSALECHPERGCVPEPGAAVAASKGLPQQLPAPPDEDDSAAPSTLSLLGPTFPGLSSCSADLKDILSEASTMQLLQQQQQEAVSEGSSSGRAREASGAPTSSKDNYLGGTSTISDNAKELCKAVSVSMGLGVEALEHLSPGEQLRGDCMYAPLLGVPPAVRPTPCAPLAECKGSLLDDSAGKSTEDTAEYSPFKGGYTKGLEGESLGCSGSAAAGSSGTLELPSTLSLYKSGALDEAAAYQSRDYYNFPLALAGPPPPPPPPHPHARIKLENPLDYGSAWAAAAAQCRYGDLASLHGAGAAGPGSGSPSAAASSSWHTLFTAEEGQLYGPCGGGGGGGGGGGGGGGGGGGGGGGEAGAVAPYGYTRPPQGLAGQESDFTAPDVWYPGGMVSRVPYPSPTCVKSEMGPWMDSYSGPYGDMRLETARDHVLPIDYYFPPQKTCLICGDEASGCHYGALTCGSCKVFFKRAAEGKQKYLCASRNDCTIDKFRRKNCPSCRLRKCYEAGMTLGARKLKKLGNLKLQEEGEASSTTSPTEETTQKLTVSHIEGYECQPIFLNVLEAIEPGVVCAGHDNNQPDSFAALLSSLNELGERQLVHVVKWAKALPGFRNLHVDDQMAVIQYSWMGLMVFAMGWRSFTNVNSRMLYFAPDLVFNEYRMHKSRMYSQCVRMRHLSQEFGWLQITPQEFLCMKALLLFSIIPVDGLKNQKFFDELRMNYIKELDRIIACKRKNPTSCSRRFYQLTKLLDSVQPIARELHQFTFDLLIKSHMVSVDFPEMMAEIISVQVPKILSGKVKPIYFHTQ
Summary of the method: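 We exposed MDA-kb2 cells to compounds under 0.5 nM R1881 stimulation for 16 hr at 37C and quantified MMTV-driven luciferase by luminescence.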

[20] = qHTS assay to identify small molecule phospholipidosis (PLD) inducers (AID 1259344; active = well fitted curve in the direction sought with a large enough effect; an effect the other way counts as inactive or inconclusive)
Summary of the method: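 Phospholipidosis is scored by imaging LipidTOX-stained pits in HepG2 cells exposed to compound for 24 h at 37 C; pit counts and integrated intensities per well and per cell serve as outputs.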

Measured: Potency

CCC(C)c1ccccc1O (centres undefined)
active: [1] 38.6 µM | [3] 48.6 µM
not listed: [17] | [18] | [19] | [20]
inactive: all other assays above

Nc1ccc(Cl)cc1Cl
not listed: [6] | [19] | [20]
inactive: all other assays above

C=CC(C)(CCC=C(C)C)OC(C)=O (centres undefined)
not listed: [8] | [19] | [20]
inactive: all other assays above

O=C(Nc1ccc(Cl)cc1)Nc1ccc(Cl)c(Cl)c1
active: [11] 21.7 µM and 23.7 µM | [19] 17.1 µM and 13.7 µM and 13.3 µM | [18] 21.6 µM and 12.2 µM and 16.8 µM
not listed: [6]
inactive: all other assays above

Brc1cc(Oc2cc(Br)c(Br)c(Br)c2Br)c(Br)c(Br)c1Br
not listed: [8] | [18] | [19] | [20]
inactive: all other assays above

CC(C)OC=O
not listed: [6] | [19] | [20]
inactive: all other assays above

Cn1cnc([N+](=O)[O-])c1Sc1ncnc2nc[nH]c12
active: [15] 19.2 µM
54.5 µM (active) and inactive: [3]
30.7 µM (active) and inactive: [1]
not listed: [6] | [14] | [19]
inactive: all other assays above
